# The list is not random: actives were taken first. Their share in the collection is about 12%.
# JMJD2A Tudor inh: qHTS Assay for Inhibitors of JMJD2A-Tudor Domain; Lysine-specific demethylase 4A (Homo sapiens), O75164; AlphaScreen JMJD2A-Tudor / H3K4me3 peptide binding; Potency, µM (series often up to 114 µM), without a hit: at the top dose activity change, negative = inhibition, hits mostly inhibitors; 390,000 tested, 4.4% active; AID 504339, 2011; note: % is set by controls: 0 for no effect and ±100 for the full control effect; nearly all actives have a fitted effect of over 50% in size
# BAZ2B block: qHTS Assay for Inhibitors of BAZ2B; 360,000 tested, 4.4% active; Bromodomain adjacent to zinc finger domain protein 2B (Homo sapiens), Q9UIF8; Potency, µM (top dose mostly 114 µM), inactives show top-dose activity change, negative = inhibition, hits mostly inhibitors; AlphaScreen BAZ2B-H3K14Ac peptide displacement; note: % is set by controls: 0 for no effect and ±100 for the full control effect; nearly all actives have a fitted effect of over 60% in size
#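 AlphaScreen luminescence quantifies BAZ2B engagement of H3K14Ac peptide; the protein and biotinylated peptide are both at 50 nM final, buffer PBS pH 7.4 with 0.01% Tween-20, all steps at room temperature.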
# G9a inh: qHTS Assay for Inhibitors of Histone Lysine Methyltransferase G9a; AID 504332, 2011; G9a H3K9 monomethylation, AlphaScreen, 2 h; Histone-lysine N-methyltransferase EHMT2 (Homo sapiens), Q96KQ7; Potency, µM (series often up to 102 µM), for inactives: top-dose activity, negative = inhibition, actives largely listed as inhibitors; 350,000 tested, 8.8% active; note: % is set by controls: 0 for no effect and ±100 for the full control effect; nearly all actives have a fitted effect of over 75% in size
#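 Step 1: enzyme (final 20 nM) with compound, 15 min RT. Step 2: substrate peptide 500 nM and SAM 20 uM, 2 h RT. Step 3: anti-H3K9me1 antibody and AlphaScreen beads, 10 min, then plate read.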
# HP1b chromo inh: HTS for Inhibitors of HP1-beta Chromodomain Interactions with Methylated Histone Tails; Chromobox protein homolog 1 (Homo sapiens), P83916; Potency, µM (series often up to 114 µM), without a hit: at the top dose activity change, negative = inhibition, hits mostly inhibitors; 390,000 tested, 0.56% active; AlphaScreen HP1-beta / biotin-H3K9me3 peptide binding; note: nearly all actives have a fitted effect of over 70% in size
#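 Compound inhibition of the preformed complex between 50 nM HP1-beta and 50 nM biotinylated H3K9me3 peptide was read by AlphaScreen. Buffer was PBS pH 7.4 with 0.01% Tween-20. Incubations ran 30 min at room temperature, with 10 ug/mL donor/acceptor beads.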
# Sfp PPTase inh: qHTS Assay for Inhibitors of Bacillus subtilis Sfp phosphopantetheinyl transferase (PPTase). 310,000 tested, 3.5% active. Potency, µM, for the others: largest response in the series, negative = inhibition, hits mostly inhibitors. 4'-phosphopantetheinyl transferase ffp (Bacillus subtilis), Q9F4F7. Biochemical Sfp PPTase activity, qHTS;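 note: the enzyme is Sfp with the accession as filed and its product quenches rhodamine fluorescence; 0% = enzyme reaction without inhibitor and -100% = no enzyme wells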
#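 Fluorescence-quenching assay with 15 nM Sfp, 5 uM rhodamine-CoA and 12.5 uM BHQ-2-labelled ybbR peptide in pH 7.6 Hepes/MgCl2 buffer. Enzyme was pre-incubated with compound for 15 min at room temperature. Rate was taken from the 30-min fluorescence change (525/598 nm).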
# PLK1 PBD inh: qHTS for Inhibitors of PLK1-PDB (polo-like kinase 1 - polo-box domain): Primary Screen | Serine/threonine-protein kinase PLK1 (Homo sapiens), P53350 | Plk1 PBD binding of FITC phosphopeptide, fluorescence polarization | Potency, µM, inactives show max response, negative = inhibition, hits mostly inhibitors | 360,000 tested, 2.8% active | AID 720504, 2013; note: series mostly up to about 57 µM; % is set by controls: 0 for no effect and ±100 for the full control effect; nearly all actives have a fitted effect of over 65% in size
# Starred values were filed as active, the others as inactive; ? = inconclusive; / = no result shown; [ ] = another dose, or the depositor's remark. Calls come from the whole dose curve; as a rule, active = well fitted curve in the direction sought with a large enough effect; inconclusive = small, poorly fitted or top-dose-only effect, or another doubt; inactive = no such curve, though single readings can be large; an effect the other way counts as inactive or inconclusive. Potency is the fitted concentration of half-maximal effect.
SMILES,JMJD2A Tudor inh,BAZ2B block,G9a inh,HP1b chromo inh,Sfp PPTase inh,PLK1 PBD inh
Cc1cc(C)c(NC(=O)c2cc(C)nc3c2c(C)nn3-c2cccc(F)c2)c(C)c1,15.5%,10.3%[57.1 µM],-7.2%[59 µM],29.0%,/,/
C[C@@H]1C[C@H]2[C@H]3C[C@@H](F)C4=CC(=O)C=C[C@]4(C)[C@@]3(Cl)[C@@H](O)C[C@@]2(C)[C@@H]1C(=O)COC(=O)C(C)(C)C,/,/,1.0%[12.7 µM],/,14.5%,/
C[C@@H](C[C@H](N)C(=O)O)C(=O)O,/,/,/,/,79.4µM*,/
CC(=O)NC(c1cccs1)c1cc(Cl)c2ccccc2c1O (centres undefined),-27.3%,-3.4%,3.3%[0.501 µM],11.8%,/,/
C=CCn1c(-c2cccn(Cc3cccc(Cl)c3)c2=O)n[nH]c1=S,20µM*,-2.8%,11.2µM*,7.9%,4.8%,-8.8%
COCCSc1ccccc1C(=O)Nc1ccc([N+](=O)[O-])cc1OC,-12.8%,-29.5%,22.4µM*,17.0%,16.3%,4.7%
CCc1c(C(=O)Nc2ccccc2)c(C)[nH]c(=S)c1C#N,7.08µM*,-7.6%,1.58µM*,?,56.2µM*,21.2µM*
CN(C)CCOc1ccc(-c2c(-c3ccccc3)sc3ccccc23)cc1,39.8µM*,/,/,?,/,-10.5%
O=S(=O)(Nc1ccc2c(c1)OCCO2)c1c(F)cccc1F,-12.2%,-8.2%,39.8µM*,19.3%,-4.2%,-25.4%
CSc1nnc(SCC(=O)NC(=O)c2ccccc2)s1,-2.8%,2.2%,44.7µM*,26.5%,/,-1.0%
CCOc1ccc(N2CC(C(=O)Nc3nnc(Cc4ccc(OC)cc4)s3)CC2=O)cc1 (centres undefined),-12.7%,2.6%,10µM*,8.4%,-8.1%,-14.3%
Nc1n[nH]c(C2CC2)c1N=Nc1ccc(Cl)c(Cl)c1,?,15.5%,36.5%[59 µM],?,-8.3%,-2.3%
Cc1ccccc1C(=O)N1CCC(C(=O)Nc2ccc(S(=O)(=O)N3CCCC3)cc2)CC1,-10.7%[11.4 µM],11.9%,?,-27.6%,-25.7%,11.9µM*
COc1cccc(-c2nc(SCC(=O)Nc3ccc4c(c3)OCO4)c(-c3ccccc3)[nH]2)c1,?,?,8.91µM*,?,/,/
COc1cc(/C=C2\C(=N)N3N=C(S(C)(=O)=O)SC3=NC2=O)cc(OC)c1OCCOc1ccc(C)cc1,?,?,-24.3%,-6.3%,-7.8%,21.2µM*
CCOC(=O)N1CCC(n2c(SCC(=O)N3CCC(C)CC3)nc3ccccc3c2=O)CC1,-19.8%,6.9%,-7.6%[59 µM],26.3%,79.4µM*,-8.6%
O=C1C(Cl)=C(N2CCOCC2)C(=O)N1c1ccc(Br)cc1,-20.1%,5.6%,44.7µM*,53.5%,1.5%,?
CC1(C)CC(=O)C(N=Nc2c(Cl)cc(Cl)cc2Cl)=C(O)C1,50.1µM*,?,3.9%[59 µM],-14.3%,-3.6%,-10.1%
Cc1ccc(NS(=O)(=O)c2ccc(-c3ccccc3)cc2)cc1C,-12.9%,/,/,/,/,/
O=C(CNC(=O)c1cn2ccccc2n1)Nc1ccc(F)c(F)c1,-15.2%,3.6%,15.8%[0.501 µM],4.6%,/,-4.3%
O=C(Nc1cccnc1)c1cc2c(ccc3ccccc32)o1,56.2µM*,79.4µM*,?,10.7%,-10.7%,-4.2%
COc1ccc(C(=O)c2sc3nc(-c4ccccc4)ccc3c2N)cc1,14.5%,10.6%,?,130.1%,-12.6%,-2.0%
COC(=O)[C@H]1C[C@@H]2CC[C@@H](O)C[C@@H]2N1Cc1c(F)cccc1Cl,/,/,/,/,-1.1%,/
O=C(c1ccccc1)c1nn(-c2ccccc2)c(=O)cc1C(F)(F)F,-15.0%,89.1µM*,-14.6%,17.8%,4.1%,-4.3%
O=S(=O)(c1ccccc1)c1cc(O)ccc1O,-8.0%,-10.0%,50.1µM*,-26.0%,-15.4%,-3.0%
SMILES,JMJD2A Tudor inh,BAZ2B block,G9a inh,HP1b chromo inh,Sfp PPTase inh,PLK1 PBD inh
COc1ccccc1OCCCCNC(C)(C)C,-11.0%,/,3.6%[59 µM],7.5%,-0.3%,-2.6%
COc1ccc(CCNC(=O)CCNC(=O)c2ccc(Br)cc2)cc1OC,-13.9%,9.0%,-8.1%,10.2%,5.6%,-7.5%
O=C(NCCc1ccccc1)C1CCN(C(=O)c2ccc(F)cc2)CC1,3.3%,8.0%,-10.6%,30.2%,-4.2%,0.0%
CCN1CCN(CC(=O)c2cc(Cl)ccc2Cl)CC1,-18.5%,-23.9%,14.1µM*,24.1%,-12.0%,5.3%
COc1ccccc1-n1cnc2cc(NS(=O)(=O)c3ccc(Br)cc3)ccc21,-30.8%,-6.8%,-3.9%,3.3%,12.1%,0.7%
CC(C)(C)CN1CCNC(=O)C1CC(=O)N1CCC(C(=O)N2CCOCC2)CC1 (centres undefined),-1.5%[11.4 µM],-16.2%,-9.9%,28.8%,22.6%,-12.5%
CC(C)C(=O)Nc1nnc(SCc2cc(=O)n3ccccc3n2)s1,-18.2%,5.5%,5.7%[59 µM],14.4%[57 µM],/,/
Cc1ccc(S(=O)(=O)N2CCC(C(=O)N/N=C/c3ccncc3)CC2)cc1,-4.3%,-1.8%,1.8%,35.0%,11.4%,-8.4%
Cc1ccc(CNC(=O)[C@H]2C[C@@H]2[C@H](NP(=O)(c2ccccc2)c2ccccc2)c2ccccc2)o1,-10.8%,?,50.1µM*,29.8%,35.5µM*,-3.9%
O=C(COc1ncnc2ccccc12)N1CCN(S(=O)(=O)c2ccc(Cl)cc2)CC1,?,-0.1%,-9.5%[59 µM],-8.8%,1.7%,29.9µM*
Oc1ccc(N=Nc2ccccc2-c2nn[nH]n2)c(O)c1,?,50.1µM*,35.5µM*,-4.7%,15.0%,?
O=C(CC1N=C2c3ccccc3N=C(SCc3ccc(Cl)cc3)N2C1=O)NCCc1ccccc1 (centres undefined),79.4µM*,-0.2%,6.9%[59 µM],30.7%,/,/
Cc1csc(SCc2ccccc2C(=O)O)n1,-31.3%,-26.7%,-1.6%[59 µM],70.3%,12.5%,-20.5%
COc1cccc(NC(=O)CN(C)C(=O)/C=C/c2cn(Cc3ccccc3)nc2-c2cccnc2)c1,-18.0%,-36.7%,-32.3%,15.6%,/,4.8%
N/N=C1\CCCc2c1[nH]c1ccc([N+](=O)[O-])cc21,?,-8.3%,/,-20.9%,-9.6%,?
CC(C)Oc1ccc(C(=O)Nc2ncn[nH]2)cc1,?,50.1µM*,-71.1%,60.3%,8.9%,-1.6%
COc1ccccc1C(NC(=O)C1CCN(CCOc2ccccc2)CC1)c1ccccn1 (centres undefined),/,/,/,/,/,3.9%
